Hits are enriched below; roughly 18% of the tested compounds scored in any of these assays.
TDP1 cell CPT – growth inhibition of DT40 Tdp1-/-;hTDP1 cells with camptothecin (screen for TDP1 inhibitors); Potency, µM (titrated, usually from 46.2 µM), without a hit: top-dose activity change, negative = growth inhibition, most hits filed as inhibitors; AID 686979; chicken DT40 Tdp1-/-;hTDP1 cells + 20 nM CPT, ATP luminescence, 48 h; actives 12% (n = 420,000); note: potency is the fitted concentration of half-maximal effect; nearly all actives have a fitted effect of over 55% in size
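Chicken DT40 Tdp1-/- cells stably complemented with human TDP1 were seeded at 400 cells/well in medium containing 20 nM camptothecin, exposed to pin-transferred compounds, and grown at 37 °C for at least 48 hr. Viability was read as ATP luminescence.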
TDP1 cell noCPT – qHTS for Inhibitors of human tyrosyl-DNA phosphodiesterase 1 (TDP1): qHTS in cells in absence of CPT | DT40 Tdp1-/- hTDP1 cells, no CPT, ATP luminescence, 48 h | Potency, µM (doses to about 46.2 µM), inactives show at the top dose activity change, negative = growth inhibition, hits mostly inhibitors | actives 15% (n = 420,000) | AID 686978, 2013; note: potency is the fitted concentration of half-maximal effect; nearly all actives have a fitted effect of over 55% in size
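Cells were dispensed at 400 per well, compounds added by pin tool, plates incubated ≥48 hr at 37 °C, then CellTiter-Glo added for 30 min at room temperature before luminescence reading. Line: DT40 Tdp1-/- complemented with hTDP1; camptothecin omitted.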
CtBP-E1A inh – inhibitors of CtBP/E1A interaction | activity change, % (no concentration beside the values) | AID 651724 | AlphaScreen GST-E1A/His-CtBP binding, 1536-well; active compounds read low | actives 0.49% (n = 340,000); in the data active = activity change below about -65%; inconclusive = mostly about -30% to -63%
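Homogeneous bead-based format: GST-tagged E1A captured on glutathione donor beads, His-tagged CtBP on nickel acceptor beads; compounds precede bead addition by 2 h at 37 °C.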
IL-1B inflam inh – blocks inflammasome-driven IL-1 beta release; THP-1 LPS/ATP IL-1B secretion, AlphaLISA, 16 h; active compounds read low; activity change, % at 57.5 µM; actives 4.7% (n = 360,000); AID 743279; in the data active = activity change below about -50%; inconclusive = mostly about -30% to -49%
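Secreted IL-1B measured by AlphaLISA bead assay after 16 h compound exposure of THP-1 cells; compounds (final up to 57.5 uM) added 1 h before LPS (250 ng/mL) and ATP (1.25 mM) stimulation; lower signal means less secretion.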
TDP1 inh – blocks human tyrosyl-DNA phosphodiesterase 1; Q9NUW8; recombinant TDP1, AlphaScreen DNA substrate cleavage; Potency, µM (highest dose often 130 µM), inactives show top-dose activity change, negative = inhibition, most hits filed as inhibitors; actives 0.28% (n = 350,000); AID 485290; note: potency is the fitted concentration of half-maximal effect; nearly all actives have a fitted effect of over 40% in size
Target sequence (Q9NUW8 whole entry, looked up): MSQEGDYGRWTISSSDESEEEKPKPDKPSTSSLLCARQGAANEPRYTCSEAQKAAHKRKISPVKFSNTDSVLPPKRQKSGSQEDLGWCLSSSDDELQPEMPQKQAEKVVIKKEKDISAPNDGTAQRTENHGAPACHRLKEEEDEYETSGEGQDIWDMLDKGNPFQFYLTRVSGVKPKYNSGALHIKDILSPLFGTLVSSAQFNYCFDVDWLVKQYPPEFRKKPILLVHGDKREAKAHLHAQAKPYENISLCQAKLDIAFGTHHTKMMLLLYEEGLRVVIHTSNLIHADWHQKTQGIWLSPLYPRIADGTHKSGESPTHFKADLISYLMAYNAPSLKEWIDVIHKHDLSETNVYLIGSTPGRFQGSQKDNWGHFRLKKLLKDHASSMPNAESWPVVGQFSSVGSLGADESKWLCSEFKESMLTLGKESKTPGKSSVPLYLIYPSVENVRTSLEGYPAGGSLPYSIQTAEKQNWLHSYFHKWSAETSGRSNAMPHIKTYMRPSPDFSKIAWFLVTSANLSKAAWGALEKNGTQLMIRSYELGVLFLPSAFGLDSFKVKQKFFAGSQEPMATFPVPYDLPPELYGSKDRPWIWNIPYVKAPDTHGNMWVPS
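Recombinant human Tdp1 (E. coli-expressed, 1 nM final) preincubated with compounds 15 min at room temperature, then 5'-biotin/3'-phosphotyrosine-FITC DNA substrate (15 nM final) added for 5 min. AlphaScreen beads (10 ug/ml final) added 10 min; cleavage lowers signal.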
Six1-Eya2 blk – inhibitors of human Six1/Eya2 interaction; actives 0.56% (n = 360,000); AlphaScreen GST-Six1/His-Eya2 binding, biochemical; active compounds read low; activity change, % (test concentration not listed); Q15475+O00167; in the data active = activity change below about -65%; inconclusive = mostly about -30% to -63%
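AlphaScreen with GST-Six1 and His-Eya2 (5X mix: 250 nM and 500 nM), glutathione donor and nickel acceptor beads; buffer 50 mM Tris pH 8.0, 300 mM NaCl, 1 mM TCEP; 1 h at 37 C in the dark.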
* marks the source's active call; other numbers are inactive results; ? = inconclusive; . = no result given; [ ] = dose if it differs, or a comment. Unless noted, calls come from the whole dose curve; as a rule, active = well fitted curve in the direction sought with a large enough effect; inconclusive = small, poorly fitted or top-dose-only effect, or another doubt; inactive = no such curve, though single readings can be large; an effect the other way counts as inactive or inconclusive. % is set by controls: 0 for no effect and ±100 for the full control effect.

SMILES | TDP1 cell CPT | TDP1 cell noCPT | CtBP-E1A inh | IL-1B inflam inh | TDP1 inh | Six1-Eya2 blk
CCOc1ccccc1OCC(=O)OCC(=O)c1c(N)n(CC(C)C)c(=O)n(C)c1=O | ? | 18µM* | . | 6 | 1% | 4
COc1ccccc1Nc1ncnc2sccc12 | -4% | -4% | -3 | 9 | . | -5
COc1cccc(N2CCN(c3nc(C)c(C)c(=O)[nH]3)CC2)c1 | 1% | -11% | -3 | 23 | 3% | -1
Cc1cc(C(=O)Nc2ccc(S(=O)(=O)N3CCCC3)cc2)cs1 | ? | ? | -8 | -1 | 7% | -5
CNc1nc(Oc2ccccc2C(=O)OC)nc(SC)n1 | -9% | 0% | 5 | 45 | 5% | 3
CC(=O)c1ccc(OCCCC(=O)Nc2cc(S(=O)(=O)N(C)C)ccc2C)cc1 | -12% | -21% | 11 | 10 | 1% | -1
O=C(CSc1nnc(CNC(=O)c2ccc(F)cc2)o1)NCCc1ccccc1 | -11% | -18% | -11 | 0 | 2% | 2
CCCCCCCCCCCCCCCCCCNC(=O)OC1CCN(C(=O)OC[C@H](COC(=O)N(Cc2cccc[n+]2CC)C(=O)c2ccccc2OC)OC)CC1 | 12µM* | 12µM* | . | . | . | .
COc1cccc(-c2nc(S(=O)(=O)c3ccc(C)cc3)c(N3CCCCC3)o2)c1 | 21µM* | 18µM* | . | . | . | .
O=c1c2cc([N+](=O)[O-])ccc2sn1-c1ccccc1 | 4.6µM* | 2.9µM* | 0 | 15 | . | 22
Cc1ccc(C(C)(C)C)cc1 | . | . | . | . | 14% | .
Cc1ccc(C)c(NC(=O)C(=O)NCCc2csc3nc(-c4ccccc4C)nn23)c1 | ? | 18µM* | . | . | 4% | .
C1CN(c2nc3nonc3n3nnnc23)CCO1 | 2% | 6% | -1 | 20 | 10% | 3
Cn1c(NCc2ccccc2F)nc2cc(-c3cccc(C(F)(F)F)c3)sc2c1=O | 13µM* | 15µM* | 2 | 26 | . | 0
O=C(CSc1nc2c([nH]c3ccccc32)c(=O)n1-c1ccc(F)cc1)NCc1ccc(F)cc1 | ? | 15µM* | . | . | 7% | .
COc1cc(-c2nnc(SCc3cc(=O)oc4cc(C)ccc34)o2)cc(OC)c1OC | ? | 29µM* | -11 | -3 | 4% | -11
Cc1noc(C)c1S(=O)(=O)N1CCC(C(=O)N2CCN(c3ccc(F)cc3)CC2)CC1 | ? | ? | 6 | 9 | -1% | 0
CCCCN(C)C(=S)Nc1ccc(Oc2ccccc2)cc1 | -25% | ? | -7 | 0 | 3% | 0
CCOC(=O)C1C(c2ccc3c(c2)OCO3)NC(=O)NC1(O)C(F)(F)F (centres undefined) | 9.2µM* | 13µM* | -4 | 0 | 7% | 0
N#Cc1c(-n2cccc2C=O)sc2c1CCCC2 | -4% | -22% | -9 | 0 | 3% | 9
CSc1ccccc1NC(=O)CN(C)C(=O)COc1cccc2cccnc12 | 5.2µM* | 3.3µM* | -85* | 14 | -2% | -85*
CCN(CC)c1ccc(NS(=O)(=O)c2cc(-c3onc(C)c3C)ccc2OC)c(C)c1 | 23µM* | ? | . | . | 5% | .
COc1ccc(C2=NN(C(=O)c3cccs3)C(c3ccccc3OC)C2)cc1OC (centres undefined) | ? | ? | -19 | -84* | -2% | -18
COc1cccc(/C=N/NC(=O)C[n+]2ccccc2)c1O | -3% | -10% | -88* | 9 | 8% | -87*
COC(=O)C1=C(C)N(Cc2ccccc2)C(=S)N[C@H]1c1cccc(F)c1 | ? | -16% | -11 | -6 | . | -6
SMILES | TDP1 cell CPT | TDP1 cell noCPT | CtBP-E1A inh | IL-1B inflam inh | TDP1 inh | Six1-Eya2 blk
CN1CCS/C1=C/C=C1\SC(=S)N(CC(=O)O)C1=O | -5% | -25% | -4 | 13 | 0% | -7
COc1ccc(/C=N/NC(=O)c2ccccc2O)cc1COc1ccccn1 | -2% | 17% | ? | 17 | 5% | -5
COc1ccc(OCCN(C)CC(=O)Nc2c(C)cccc2C)cc1 | ? | 23µM* | -15 | 7 | . | 0
O=C(O)/C(=C\C(=O)c1ccccc1)Nc1ccccc1 | . | . | . | . | 3% | .
CCOc1ccccc1C(=O)N(C)CC(=O)Nc1ccc(OC)cc1 | 5% | -14% | 1 | 7 | . | 5
Cc1cccc(C)c1NC(=O)C1C(c2ccc3c(c2)OCO3)=Nc2ccccc2N1C(=O)c1cccc2ccccc12 (centres undefined) | 6.5µM* | 7.3µM* | -3 | -1 | . | -21
OCC[C@H]1C[C@@H](O)[C@H](O)[C@@]2(Cc3ccccc3CCO2)O1 | -4% | -9% | 5 | 14 | 0% | 0
COc1ccc(CNC(=O)C2CCN(S(=O)(=O)c3ccc4c(c3)CC(C)N4C(C)=O)CC2)cc1 (centres undefined) | -11% | -23% | 1 | -76* | 1% | 0
COc1ccc(CCNS(=O)(=O)c2ccc3c(c2)c(=O)n(C)c(=O)n3C)cc1OC | 5% | -5% | . | . | 2%[12.3 µM] | .
Cc1cc(C)n2nc(C(=O)Nc3ccc4c(c3)OCCO4)nc2n1 | -9% | -1% | -21 | -3 | -1%[56.1 µM] | 0
O=c1c2ccccc2sn1-c1ccc(Cl)cc1Cl | 6.5µM* | 2.9µM* | 2 | -105* | . | -8
COc1ccc(-c2cc(C(=O)N3CCN(c4ccccc4O)CC3)c3ccccc3n2)cc1 | ? | ? | . | ? | 4% | -2
Fc1cccc(-c2nnn3c2nc(NC2CCCCC2)c2ccccc23)c1 | ? | 26µM* | . | . | 1% | .
CSc1ccccc1NC(=O)C(C)N(C)CC(=O)N1CCN(Cc2ccccc2)CC1 (centres undefined) | ? | 21µM* | -1 | 2 | . | -3
Cc1ccc(NC(=O)CSc2nccn2Cc2ccc3c(c2)OCO3)c(C)c1 | -14% | -1% | . | . | 11% | .
COc1ccc(CN2CCC(=O)N([C@H](CO)CC(C)C)CC2)cc1OC | ? | -3% | 0 | -2 | . | 20
CCCC(=O)Nc1ccc(C(=O)NNC(=O)c2cccs2)cc1 | ? | 3% | 4 | 11 | 0% | 4
Cc1cccc(N(Cc2ccccc2)C(=O)CCl)c1 | 2.3µM* | ? | 5 | -6 | -3% | -6
CCN(CC)c1ccc(NC(=O)CN(C)Cc2cccs2)cc1 | ? | 16µM* | ? | -13 | 18% | ?
